Measured values reported in the supplement of paper PMC8728848.
This is one part of a sample in which the strongest signals are shown more often than they occur.

Columns and labels:
Assay in all cases: glycan array binding signal (z-score within array); higher = stronger binding
Conditions in all cases: glycan notation: IUPAC condensed, linker removed
[1] = biological target: Fuc(a1-2)Gal(b1-3)GlcNAc(b1-3)Gal(b1-4)Glc
Outline: (§1)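 The binding signal is a Z-score computed within each array. Data were drawn from 3228 arrays in the Consortium for Functional Glycomics database, restricted to those with a known protein sequence. Scores were averaged over arrays of the same protein sequence at different concentrations or buffers, and over linkers, and negative values can be taken as non-binding.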

[2] = biological target: Fuc(a1-2)Gal(b1-3)GlcNAc(b1-3)[Fuc(a1-2)Gal(b1-3)GlcNAc(b1-6)]GalNAc
Outline: as §1

[3] = biological target: Fuc(a1-2)Gal(b1-4)GlcNAc(b1-2)[Fuc(a1-2)Gal(b1-4)GlcNAc(b1-4)]Man(a1-3)[Fuc(a1-2)Gal(b1-4)GlcNAc(b1-2)Man(a1-6)]Man(b1-4)GlcNAc(b1-4)GlcNAc
Outline: as §1

Fuc(a1-2)Gal6S(b1-4)Glc = biological target: Fuc(a1-2)Gal6S(b1-4)Glc
Outline: as §1

[4] = biological target: Fuc(a1-2)[Gal(a1-3)]Gal(b1-3)GlcNAc(b1-6)GalNAc
Outline: as §1

[5] = biological target: Fuc(a1-2)[Gal(a1-4)]Gal(b1-4)GlcNAc
Outline: as §1

[6] = biological target: Fuc(a1-2)[GalNAc(a1-3)]Gal(b1-4)GlcNAc(b1-2)Man(a1-3)[Fuc(a1-2)[GalNAc(a1-3)]Gal(b1-4)GlcNAc(b1-2)Man(a1-6)]Man(b1-4)GlcNAc(b1-4)GlcNAc
Outline: as §1

[7] = biological target: Fuc(a1-3)[GalNAc(b1-4)]GlcNAc
Outline: as §1

Gal(a1-3)Gal(b1-3)GlcNAc = biological target: Gal(a1-3)Gal(b1-3)GlcNAc
Outline: as §1

[8] = biological target: Gal(a1-3)Gal(b1-3)GlcNAc(b1-2)Man
Outline: as §1

[9] = biological target: Gal(b1-3)GalNAc(b1-4)Gal(b1-4)Glc
Outline: as §1

[10] = biological target: Gal(b1-3)GlcNAc(a1-6)Gal(b1-4)GlcNAc
Outline: as §1

Gal(b1-3)GlcNAc(b1-2)Man = biological target: Gal(b1-3)GlcNAc(b1-2)Man
Outline: as §1

[11] = biological target: Gal(b1-3)GlcNAc(b1-2)Man(a1-3)[Gal(b1-3)GlcNAc(b1-2)Man(a1-6)]Man(b1-4)GlcNAc(b1-4)[Fuc(a1-6)]GlcNAc
Outline: as §1

[12] = biological target: Gal(b1-3)GlcNAc(b1-6)GalNAc
Outline: as §1

[13] = biological target: Gal(b1-3)[Fuc(a1-4)]GlcNAc(b1-3)Gal(b1-3)[Fuc(a1-4)]GlcNAc
Outline: as §1

[14] = biological target: Gal(b1-4)GlcNAc(b1-2)Man(a1-3)[GlcNAc(b1-2)Man(a1-6)]Man(b1-4)GlcNAc(b1-4)GlcNAc
Outline: as §1

[15] = biological target: Gal(b1-4)GlcNAc(b1-2)[Gal(b1-4)GlcNAc(b1-6)]Man(a1-6)[Gal(b1-4)GlcNAc(b1-2)Man(a1-3)]Man(b1-4)GlcNAc(b1-4)[Fuc(a1-6)]GlcNAc
Outline: as §1

[16] = biological target: Gal(b1-4)GlcNAc(b1-2)[Gal(b1-4)GlcNAc(b1-6)]Man(a1-6)[GlcNAc(b1-4)][Gal(b1-4)GlcNAc(b1-2)Man(a1-3)]Man(b1-4)GlcNAc(b1-4)GlcNAc
Outline: as §1

[17] = biological target: Gal(b1-4)GlcNAc(b1-3)Gal(b1-4)GlcNAc(b1-3)Gal(b1-4)GlcNAc(b1-3)Gal(b1-4)GlcNAc(b1-3)Gal(b1-4)GlcNAc(b1-3)Gal(b1-4)GlcNAc(b1-2)Man(a1-3)[Gal(b1-4)GlcNAc(b1-3)Gal(b1-4)GlcNAc(b1-3)Gal(b1-4)GlcNAc(b1-3)Gal(b1-4)GlcNAc(b1-3)Gal(b1-4)GlcNAc(b1-3)Gal(b1-4)GlcNAc(b1-2)Man(a1-6)]Man(b1-4)GlcNAc(b1-4)GlcNAc
Outline: as §1

[18] = biological target: Gal(b1-4)GlcNAc(b1-3)[Fuc(a1-3)GlcNAc(b1-6)]Gal(b1-4)Glc
Outline: as §1

Gal3S6S(b1-4)GlcNAc = biological target: Gal3S6S(b1-4)GlcNAc
Outline: as §1

Gal4S(b1-4)GlcNAc = biological target: Gal4S(b1-4)GlcNAc
Outline: as §1

Gal6S(b1-4)Glc6S = biological target: Gal6S(b1-4)Glc6S
Outline: as §1

Gal6S(b1-4)GlcNAc = biological target: Gal6S(b1-4)GlcNAc
Outline: as §1

Gal6S(b1-4)GlcNAc6S = biological target: Gal6S(b1-4)GlcNAc6S
Outline: as §1

[19] = biological target: GalNAc(b1-3)Gal(a1-4)Gal(b1-4)GlcNAc
Outline: as §1

[20] = biological target: GlcNAc(a1-4)Gal(b1-4)GalNAc
Outline: as §1

[21] = biological target: GlcNAc(b1-2)Man(a1-3)[GlcNAc(b1-2)Man(a1-6)]Man(b1-4)GlcNAc(b1-4)GlcNAc
Outline: as §1

[22] = biological target: GlcNAc(b1-2)[GlcNAc(b1-4)]Man(a1-3)[GlcNAc(b1-4)][GlcNAc(b1-2)Man(a1-6)]Man(b1-4)GlcNAc(b1-4)GlcNAc
Outline: as §1

B1: GS7807P-bth-537-23-537 (Bacteroides thetaiotaomicron) (protein)
chain: NYENINSNPYEAPDLSADGYALGSAMNNLAGCVVSPDVNTAQFTDCLLGGPLGGYFADSNAGFTETISNFNPKDDWSRVFLKSDKIIPTLYSNLTQVKLVSQNTNDPVPYAIAQVIKVAAMHRVTDAFGPIPYSQIGANGEIATPYDSQEVTYNTFFDELNAAIATLNENSNEQLVPTADYIYKGDVKKWIRFANSLKLRLAIRIAYANPVKAQQMAEEAVNPANGGVIESNADNATWNYFETSQNPIYVATRYNQVQTSDHGGVPCLTGGDTHAAADIICYMNGYKDNRREKFFTKSEWAGQDYVGMRRGIVIPELKTTGHKYSGVNIAPTSPLYWMNAAEVAFLRAEGQAVFNFSMGGTAESFYNQGIRLSFEQWGADGVEDYLKDDVNKPTAYTDPAGTNTYQNALSNITIKWNDSADKEEKQERIIVQKWIANWQLGNEAWADFRRTGYPKLIPVKENKSGGVVDSEKGARRMPYPLDEFVSNKANVEYAIANYLHGADNMATDVWWASKK
- glycan array binding signal (z-score) [1]: -0.288
- glycan array binding signal (z-score) [2]: 5.33
- glycan array binding signal (z-score) [3]: -0.271
- glycan array binding signal (z-score) (Fuc(a1-2)Gal6S(b1-4)Glc): 0.294
- glycan array binding signal (z-score) [4]: 2.94
- glycan array binding signal (z-score) [5]: -0.331
- glycan array binding signal (z-score) [6]: 3.7
- glycan array binding signal (z-score) [7]: 0.192
- glycan array binding signal (z-score) (Gal(a1-3)Gal(b1-3)GlcNAc): 0.94
- glycan array binding signal (z-score) [8]: 1.1
- glycan array binding signal (z-score) [9]: 0.496
- glycan array binding signal (z-score) [10]: -0.173
- glycan array binding signal (z-score) (Gal(b1-3)GlcNAc(b1-2)Man): -0.221
- glycan array binding signal (z-score) [11]: 2.17
- glycan array binding signal (z-score) [12]: 1.42
- glycan array binding signal (z-score) [13]: -0.304
- glycan array binding signal (z-score) [14]: -0.348
- glycan array binding signal (z-score) [15]: -0.271
- glycan array binding signal (z-score) [16]: 2.06
- glycan array binding signal (z-score) [17]: 2.28
- glycan array binding signal (z-score) [18]: -0.071
- glycan array binding signal (z-score) (Gal3S6S(b1-4)GlcNAc): 0.325
- glycan array binding signal (z-score) (Gal4S(b1-4)GlcNAc): -0.373
- glycan array binding signal (z-score) (Gal6S(b1-4)Glc6S): 2.21
- glycan array binding signal (z-score) (Gal6S(b1-4)GlcNAc): 0.037
- glycan array binding signal (z-score) (Gal6S(b1-4)GlcNAc6S): 2.01
- glycan array binding signal (z-score) [19]: 0.36
- glycan array binding signal (z-score) [20]: -0.138
- glycan array binding signal (z-score) [21]: -0.374
- glycan array binding signal (z-score) [22]: -0.39
